SARS PLpro yeast-1: inhibitors of SARS-CoV papain-like protease in yeast | S. cerevisiae expressing SARS-CoV PLpro, growth rescue | Potency, µM (top dose mostly 32.9 µM), inactives show at the top dose activity, positive = growth rescue, actives largely listed as activators | 330,000 tested, 0.19% active | AID 485353; calls by dose curve; also: potency is read from the fitted curve at half-maximal effect; 0% is about no effect; nearly all actives have a fitted effect of over 55% in size
AmpC detergent: blocks E. coli AmpC beta-lactamase in detergent assay; P00811; 370,000 tested, 0.041% active; Potency, µM (titrated, usually from 114 µM), inactives show at the top dose activity change, negative = inhibition, usual class: inhibitors; AmpC hydrolysis of nitrocefin, absorbance 480 nm, 0.01% Triton; AID 485294;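 also: potency is read from the fitted curve at half-maximal effect; 0% = no-compound wells and -100% = no-enzyme wells; nearly all actives have a fitted effect of over 25% in size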
Target sequence (P00811 whole entry, looked up): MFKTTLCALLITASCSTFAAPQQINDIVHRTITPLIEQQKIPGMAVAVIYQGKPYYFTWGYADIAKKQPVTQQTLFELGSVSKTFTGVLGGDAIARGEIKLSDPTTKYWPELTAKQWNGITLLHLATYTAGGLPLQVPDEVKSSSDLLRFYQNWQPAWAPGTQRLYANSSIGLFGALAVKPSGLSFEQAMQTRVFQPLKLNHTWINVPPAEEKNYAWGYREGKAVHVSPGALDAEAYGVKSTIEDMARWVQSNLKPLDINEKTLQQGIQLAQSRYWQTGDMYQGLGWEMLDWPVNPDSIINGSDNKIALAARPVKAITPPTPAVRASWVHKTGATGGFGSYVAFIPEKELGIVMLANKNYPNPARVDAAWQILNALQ
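20 mM phosphate pH 7.0 + 0.01% (detergent screen) or 0.0001% Triton X-100; 5.3 nM AmpC reagent; cpd preinc 15 min RT; nitrocefin (800 uM stock) to start; A480 q20 s × 4 min; Activity was normalised to no-enzyme and no-compound control wells.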
NS1 function inh: inhibitors of influenza NS1 protein function. Potency, µM (top dose mostly 46.1 µM), for the others: top-dose activity, positive = more growth. 270,000 tested, 0.4% active. AID 2326; calls by dose curve; also: potency is read from the fitted curve at half-maximal effect; actives are rising curves; nearly all actives have a fitted effect of over 50% in size
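Recovery from NS1-induced slow growth read by OD600 in budding yeast switched to galactose assay medium (pH 6.0, -URA) at 1:100 dilution. Compound 23 nl per well; the matching strain lacking NS1 serves as control.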
AmpC inh no detg: blocks E. coli AmpC beta-lactamase in detergent-free assay; P00811; AmpC nitrocefin hydrolysis, absorbance 480 nm, 0.0001% Triton; Potency, µM (highest dose often 57.1 µM), for the others: at the top dose activity change, negative = inhibition, actives largely listed as inhibitors; 330,000 tested, 0.52% active; AID 485341;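 also: potency is read from the fitted curve at half-maximal effect; plate controls were no compound for no effect and no enzyme for full effect; nearly all actives have a fitted effect of over 20% in size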
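20 mM phosphate pH 7.0 + 0.01% (detergent screen) or 0.0001% Triton X-100; 5.3 nM AmpC reagent; cpd preinc 15 min RT; nitrocefin (800 uM stock) to start; A480 q20 s × 4 min; Activity was normalised to no-enzyme and no-compound control wells.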
FBPA Giardia inh: Giardia lamblia aldolase inhibition; purified Giardia FBPA; Potency, µM (highest dose often 59.6 µM), for the others: at the highest dose activity, negative = inhibition, hits mostly inhibitors; 290,000 tested, 0.71% active; AID 2451; also: potency is read from the fitted curve at half-maximal effect; % is scaled to controls: 0 for no effect and ±100 for the full control effect; nearly all actives have a fitted effect of over 55% in size
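Giardia FBPA (40 nM reagent) was preincubated 10 min at RT with compound (up to 57.5 uM final), then substrate plus GAPDH/TPI/NAD/arsenate coupling system with diaphorase/resazurin was added; resorufin fluorescence (525/598 nm) was read after 20 min.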
SARS PLpro yeast-2: Inhibits SARS-CoV PLP in yeast, hit validation; shares compounds with SARS PLpro yeast-1; yeast expressing SARS-CoV PLpro, growth phenotype rescue; AID 652038; 1,000 tested, 19% active; calls only; call rule not given here
Active calls of the source: *; i = inactive; ? = inconclusive; / = no result given; + = active, no number. An excerpt weighted towards active compounds, which were near 1.4% of everything screened. Unless noted, calls follow the shape of the dose curve; as a rule, active = well fitted curve in the direction sought with a large enough effect; inconclusive = small, poorly fitted or top-dose-only effect, or another doubt; inactive = no such curve, though single readings can be large; an effect the other way counts as inactive or inconclusive.

SMILES | SARS PLpro yeast-1 | AmpC detergent | NS1 function inh | AmpC inh no detg | FBPA Giardia inh | SARS PLpro yeast-2
Cc1cc2occ(CC(=O)O)c2cc1C | ? | ? | -110% | -13% | 12% | /
CCn1c(O)c(/C=N/NC(=O)c2ccncc2)c(=O)n(CC)c1=S | ? | -15% | 15% | -15% | 23% | i
CC(C)(C)c1ccc(S(=O)(=O)NCc2nc3cccnc3n2Cc2ccccc2Cl)cc1 | / | 3% | / | / | / | /
Nc1nonc1C(=Nc1ccccc1)NO | ? | -8% | -3% | 208% | 14% | i
O=C(CSc1ccccc1F)NC(=O)c1ccc(Cl)cc1 | 10% | / | / | -15% | / | /
O=C(O)c1ccc(N=NN2CCCCCC2)cc1 | 13µM* | ? | 16% | -16% | 14% | i
CCN=C1SC(C(=O)Nc2ccc(OC)cc2)CC(=O)N1CC (stereo not given) | 2% | -8% | / | 3% | -5% | /
CN(CC(=O)Nn1cnnc1)S(=O)(=O)c1ccc(Br)cc1 | 3.5µM* | -6% | -46% | -10% | 4% | i
CCN(C(=O)CSc1nnc(-c2ccccc2)o1)c1c(N)n(Cc2ccccc2)c(=O)[nH]c1=O | ? | 3% | / | 19% | 1% | i
CC1CCN(C(=O)COC(=O)C2CCN(S(=O)(=O)c3ccc4c(c3)OCCO4)CC2)CC1 | 0% | ? | / | 76% | / | /
Cc1cccc(OCC(=O)Nc2ccc(S(=O)(=O)N3CCN(C)CC3)cc2)c1 | 3.5µM* | ? | 5% | 32% | 4% | i
O=C(Nc1nc2ccccc2n1CCN1CCOCC1)c1cn(-c2ccccc2)nc1-c1ccccc1 | ? | ? | -78% | -11% | 11% | ?
COC(=O)c1ccc(C(NC(=O)OCc2ccccc2)/C(I)=C/[C@@H](C)C(=O)NCc2ccncc2)cc1 (stereo not given in full) | / | / | / | / | 1% | /
Cc1cc[n+](CC(=O)Nc2cc(C(F)(F)F)ccc2Cl)cc1 | 4% | ? | 1% | 2% | 3% | /
CC(=O)c1ccc(N(C)C)cc1 | 2.8µM* | 0% | -10% | -8% | 0% | i
Cc1ccc([N+](=O)[O-])cc1NC(=O)C1CCCC1 | -1% | -9% | -8% | -18% | -3% | /
CN(C(=O)c1c[nH]c(=O)cc1C(F)(F)F)c1ccc(Cl)c(Cl)c1 | 0% | -3% | 0% | 5% | -3% | /
Cc1cc(C)nc(NC(=O)/C=C/c2ccccc2Cl)n1 | -13% | -9% | -21% | -11% | 10% | /
O=C(Nc1nc2ccc(F)cc2s1)c1cccc(S(=O)(=O)N2CCc3ccccc32)c1 | 3.2µM* | -15% | 13% | -47% | 2% | i
CCC(=O)N(C)CCc1cc2c(c(OC)c1/C=N/NC(=O)c1ccccc1O)OCO2 | ? | -13% | 19% | -15% | -14% | +
Cc1c(Cl)cccc1NC(=S)NCc1cccs1 | 14µM* | 7% | -11% | -25% | 5% | +
COc1cc(/C=C2\N=C(C)OC2=O)cc(Cl)c1OC(C)=O | 2% | -6% | 0% | -12% | -1% | /
COC(=O)c1ccc(CN(c2ccccn2)S(=O)(=O)c2ccccc2)cc1 | 5% | -7% | 0% | 4% | 7% | /
CSCC(C)N1CCC(n2nccc2NC(=O)c2ccc3c(c2)OCO3)CC1 (stereo not given) | 2% | 3% | 2% | -17% | / | /
O=C(Cc1ccccc1)NO | / | / | / | / | 0% | /
Cc1ccc(NC(=O)CN(C)CC(=O)Nc2ccc(N3CCOCC3)cc2)c(C)c1 | -9% | -5% | 21% | 46% | -10% | /
O=C1c2ccccc2NC(c2ccc(-c3cccc([N+](=O)[O-])c3)o2)N1O (stereo not given) | 10µM* | -7% | ? | ? | ? | +
COc1cc(/C=C/C(=O)NC(C)C)ccc1OCc1ccccc1 | ? | -1% | 12% | -6% | 0% | +
COc1ccc(S(=O)(=O)n2nc(OC(C)=O)cc2N(C(C)=O)C(C)=O)cc1 | 0% | 0% | 4% | -10% | 13% | /
COc1cccc(/C=N/NC(=O)C(=O)N/N=C/c2cccc(OC)c2O)c1O | ? | ? | 5% | -18% | 13% | +

From PubChem BioAssay
